The nature of test [1]: AP1 Signaling Pathway (AID 357).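 Further: ME-180 reporter cells stimulated with EGF at its EC50 level; on the % scale 0 is the no-effect control and ±100 the full control effect.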 The method, boiled down:
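First, ME-180 AP-1-bla cells were cultured overnight at 37 °C in low-serum Opti-MEM. Next, titrated compounds with EC50 EGF were incubated 5 hours. Finally, CCF4 was added for 2.5 hours and the 460/530 nm ratio recorded.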

A short description of test [2]: NFAT Signaling Pathway (AID 444).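 Further: carbachol stimulus at about its EC50 of 1 µM final; on the % scale 0 is the no-effect control and ±100 the full control effect.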 The following applies: Jurkat NFAT-bla M1, carbachol, beta-lactamase ratio, 5 h; at 17.2 µM (top of the series) unless noted. The method, boiled down: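 Jurkat cells with NFAT-driven β-lactamase reporter and co-expressed M1 receptor, stimulated with carbachol (final 1 uM, ~EC50), compound titration, 5 h at 37 °C. CCF4 loaded 1 h at RT; 460/530 nm ratio gave %activity and AC50.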

Test [3] in a line: Stat Signaling Pathway (AID 446).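 Further: ME-180 cervical cancer cells given 40 pM IL-6 alongside compound; SIE-controlled beta-lactamase reporter measured as 460/530 nm FRET emission ratio; on the % scale 0 is the no-effect control and ±100 the full control effect.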 The method, boiled down: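 Overnight-plated ME-180 cells bearing a STAT Inducible Element beta-lactamase reporter; 5 h co-exposure to compound and 40 pM IL-6; values normalized to 300 pM IL-6 and 125 nM JAK inhibitor controls.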
Test [4] deals with Glucocorticoid receptor (Homo sapiens) (UniProt P04150). In words: GR-GFP Redistribution (AID 450;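 active means compounds whose dose series gives a full or clear partial fitted curve of increased nuclear translocation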; further: potency means the concentration at half of the fitted maximal effect). Conditions: U2OS GR-GFP nuclear translocation, laser cytometry, 2 h.
Chain of Glucocorticoid receptor (Homo sapiens) (P04150 whole entry, looked up, the tested form may be a part): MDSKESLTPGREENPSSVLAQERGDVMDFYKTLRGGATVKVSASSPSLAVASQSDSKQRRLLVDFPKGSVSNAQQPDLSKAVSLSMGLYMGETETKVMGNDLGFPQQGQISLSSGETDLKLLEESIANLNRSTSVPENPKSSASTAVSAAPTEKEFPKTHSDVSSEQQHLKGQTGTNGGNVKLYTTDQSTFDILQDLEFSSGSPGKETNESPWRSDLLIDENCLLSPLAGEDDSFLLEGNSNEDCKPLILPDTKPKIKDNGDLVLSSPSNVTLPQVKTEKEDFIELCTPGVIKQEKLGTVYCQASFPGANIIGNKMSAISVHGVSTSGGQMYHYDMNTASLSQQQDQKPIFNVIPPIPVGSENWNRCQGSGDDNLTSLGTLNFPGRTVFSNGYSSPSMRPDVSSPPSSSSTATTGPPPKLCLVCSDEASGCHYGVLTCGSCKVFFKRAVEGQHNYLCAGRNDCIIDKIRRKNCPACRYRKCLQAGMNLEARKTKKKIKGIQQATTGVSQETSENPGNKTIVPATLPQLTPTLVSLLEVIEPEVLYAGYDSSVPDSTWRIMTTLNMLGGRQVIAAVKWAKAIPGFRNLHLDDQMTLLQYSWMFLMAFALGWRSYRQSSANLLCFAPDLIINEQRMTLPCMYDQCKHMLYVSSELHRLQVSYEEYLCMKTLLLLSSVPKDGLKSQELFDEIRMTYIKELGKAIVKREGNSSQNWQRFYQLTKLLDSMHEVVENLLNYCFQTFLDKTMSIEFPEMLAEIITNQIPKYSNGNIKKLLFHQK
Test [5] in a line: qHTS Assay for Lipid Storage Modulators (AID 1519; calls by dose curve). The following applies: Drosophila S3 cells, BODIPY lipid droplet/cell ratio, laser cytometry, cells loaded with oleic acid. An outline of the steps:
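Cells seeded at 5,000 per well were treated with compounds over a concentration series and loaded with oleic acid (400 uM, as added). Lipid droplet fluorescence (488 nm excitation, 500-530 nm channel) was read by laser-scanning cytometry and normalized to 20 uM Triacsin C.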

For test [6], the target named is Glucocorticoid receptor (Homo sapiens) (UniProt P04150). The experiment in a line: GR-EFC Redistribution (AID 451; calls by dose curve; further: potency means the concentration at half of the fitted maximal effect). Conditions: CHO-K1 GR-EFC translocation, beta-gal luminescence, 2 h. An outline of the steps: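 CHO-K1 cells expressing nuclear EA and GR-ED fragments of b-gal; compounds titrated up to 46 uM final, 2 h at 37 C. GR nuclear translocation read as complemented b-gal luminescence after 1 h RT detection.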

The target in test [7] is Mitogen-activated protein kinase 10 (Mus musculus) (UniProt Q61831). The experiment in a line: JNK3 AlphaScreen Assay (AID 530).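 Further: kinase came from lysate of stimulated human HepG2 cells; signal reports phosphorylation of biotinylated GST-cJun 1-79 at Ser73 with 10 µM ATP; on the % scale 0 is the no-effect control and ±100 the full control effect.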 An outline of the steps:
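HepG2 lysate (IL-1b/TNFa pre-activated) + biotin-GST-cJun 1-79 + anti-pSer73 cJun; cpd titration, 15 min RT; ATP 10 uM start; Tris pH 7.6, MgCl2, DTT, vanadate; beads in EDTA buffer; AlphaScreen.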

Test [8] concerns the target 3',5'-cyclic-AMP phosphodiesterase 4B (Homo sapiens) (UniProt Q07343). The experiment in a line: qHTS Assay for Inhibitors of PDE-IV (AID 607; active means well fitted activation curve with a large enough effect in the main read-out, with a control signal flat, not every such curve was filed as active; further: % of control where 0% means no effect). The method, boiled down: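 Live HEK293 cells with a modified cyclic nucleotide-gated (CNG) channel report intracellular cAMP via membrane-potential dye fluorescence (ex 535/em 590 nm). Endogenous PDE-IV was targeted. Compounds were tested at up to 22.9 uM final; RO 20-1724 100 uM served as control.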

For test [9], the target named is Ubiquitin carboxyl-terminal hydrolase 1 (Homo sapiens) (UniProt O94782). In words: Inhibitors of USP1/UAF1: Pilot qHTS (AID 504865; active means well fitted curve in the direction sought with a large enough effect; an effect the other way counts as inactive or inconclusive; further: nearly all actives have a fitted effect of over 35% in size; further: potency means the concentration at half of the fitted maximal effect). The method, boiled down: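 1nM USP1/UAF1 + cpd, 15 min RT; start w/ Ub-Rho 150nM final; kinetic FL 480/540 nm, 6 reads q60 s. Buffer 50mM HEPES pH 7.8, 0.5mM EDTA, 1mM TCEP, 0.01% Tween-20, 0.1 mg/ml BSA.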
Chain of Ubiquitin carboxyl-terminal hydrolase 1 (Homo sapiens) (O94782 whole entry, looked up): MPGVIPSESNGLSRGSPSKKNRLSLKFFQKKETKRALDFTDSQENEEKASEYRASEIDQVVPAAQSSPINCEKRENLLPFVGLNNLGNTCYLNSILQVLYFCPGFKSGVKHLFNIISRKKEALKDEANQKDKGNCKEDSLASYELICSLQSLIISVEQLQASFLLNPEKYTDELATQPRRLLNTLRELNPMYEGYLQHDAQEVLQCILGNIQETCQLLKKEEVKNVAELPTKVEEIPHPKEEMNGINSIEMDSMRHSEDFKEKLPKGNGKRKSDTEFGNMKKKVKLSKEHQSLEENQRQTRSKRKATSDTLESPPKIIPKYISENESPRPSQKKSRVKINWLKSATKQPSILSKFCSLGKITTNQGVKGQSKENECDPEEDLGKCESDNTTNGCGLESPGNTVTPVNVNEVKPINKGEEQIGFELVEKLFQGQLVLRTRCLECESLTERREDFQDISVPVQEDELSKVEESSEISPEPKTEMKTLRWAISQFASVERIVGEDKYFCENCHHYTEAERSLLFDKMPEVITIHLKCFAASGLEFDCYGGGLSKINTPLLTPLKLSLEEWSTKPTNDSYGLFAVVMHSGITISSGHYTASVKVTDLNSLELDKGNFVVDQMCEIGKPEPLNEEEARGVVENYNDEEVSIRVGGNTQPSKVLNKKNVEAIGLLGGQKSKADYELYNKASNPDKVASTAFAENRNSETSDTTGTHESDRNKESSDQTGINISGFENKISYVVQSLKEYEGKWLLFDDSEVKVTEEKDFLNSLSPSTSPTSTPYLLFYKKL
Test [10] addresses ATP-dependent 6-phosphofructokinase (Trypanosoma brucei brucei) (UniProt O15648). In words: qHTS Assay to Find Inhibitors of T. brucei phosphofructokinase: hit validation (AID 492961; active means well fitted curve in the direction sought with a large enough effect; an effect the other way counts as inactive or inconclusive). The method, boiled down: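 Compounds titrated; %activity normalized to 0x and 1x enzyme controls, curve-fitted. Readout: ADP-Glo luminescence after 45 min room-temperature reaction of 1.25 nM PFK, 0.1 mM ATP, 0.5 mM F6P, pH 8.0.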

In test [11] the target is Luciferin 4-monooxygenase (Photinus pyralis) (UniProt P08659). In words: Biochemical firefly luciferase enzyme assay for NPC (AID 624030; active means well fitted curve in the direction sought with a large enough effect; an effect the other way counts as inactive or inconclusive;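 further: purified P. pyralis luciferase at 10 nM with luciferin and ATP substrate; 0% = DMSO and -100% = full luciferase inhibition by PTC124 control; nearly all actives have a fitted effect of over 70% in size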). The method, boiled down: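 Purified P. pyralis luciferase at 10 nM in 50 mM Tris Acetate (final), luminescence read within 5 minutes of enzyme addition to compounds. Activity normalised to PTC124 versus DMSO; concentration-response curves classed by r2, magnitude and activity.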
Chain of Luciferin 4-monooxygenase (Photinus pyralis) (P08659 whole entry, looked up): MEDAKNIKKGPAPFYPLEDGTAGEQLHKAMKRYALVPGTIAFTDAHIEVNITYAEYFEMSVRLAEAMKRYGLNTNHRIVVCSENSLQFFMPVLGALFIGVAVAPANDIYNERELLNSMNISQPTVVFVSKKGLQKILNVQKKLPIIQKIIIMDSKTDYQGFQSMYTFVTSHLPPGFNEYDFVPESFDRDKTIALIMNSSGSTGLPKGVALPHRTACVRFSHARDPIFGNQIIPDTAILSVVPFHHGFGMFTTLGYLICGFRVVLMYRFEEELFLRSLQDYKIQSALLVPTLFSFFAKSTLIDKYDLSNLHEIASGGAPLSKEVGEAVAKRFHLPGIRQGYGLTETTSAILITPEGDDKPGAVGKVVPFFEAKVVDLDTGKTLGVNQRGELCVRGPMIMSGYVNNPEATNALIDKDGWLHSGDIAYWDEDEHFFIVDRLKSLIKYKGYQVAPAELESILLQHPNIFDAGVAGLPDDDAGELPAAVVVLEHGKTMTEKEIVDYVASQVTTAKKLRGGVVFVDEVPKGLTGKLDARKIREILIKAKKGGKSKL

Test [12] is described as follows: qHTS profiling for inhibitors of Plasmodium falciparum proliferation (AID 504749; active means well fitted curve in the direction sought with a large enough effect; an effect the other way counts as inactive or inconclusive;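 further: 0% = DMSO vehicle and full inhibition = artemisinin control; nearly all actives have a fitted effect of over 60% in size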). Conditions: P. falciparum in erythrocytes, SYBR Green DNA, 72 h, at 12.8 µM (top of the series). An outline of the steps: (§1)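 SYBR Green fluorescence (ex 485 nm, em 535 nm) reports parasite DNA after 72 h compound exposure of infected red cells at 0.3% parasitemia, 2.5% hematocrit; signal normalized to 0.29 uM artemisinin and vehicle wells.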

A further test concerns C2A. The test is described as above. Conditions: P. falciparum in erythrocytes, SYBR Green DNA, 72 h; series mostly up to 12.8 µM. An outline of the steps: as §1
A further test relates to CP217. The description is as above. The following applies: P. falciparum in erythrocytes, SYBR Green DNA, 72 h; series mostly up to 12.8 µM. The method, boiled down: as §1
For another test, the system named is CP238. The description is as above. Conditions: P. falciparum in erythrocytes, SYBR Green DNA, 72 h; series mostly up to 12.8 µM. An outline of the steps: as §1
Another test relates to CP250. Described as above. Conditions: P. falciparum in erythrocytes, SYBR Green DNA, 72 h; series mostly up to 12.8 µM. The method, boiled down: as §1
The next test relates to CP252. The description is as above. The following applies: P. falciparum in erythrocytes, SYBR Green DNA, 72 h; series mostly up to 12.8 µM. An outline of the steps:
as §1

The test system of another test is FAB9. Described as above. Conditions: P. falciparum in erythrocytes, SYBR Green DNA, 72 h; series mostly up to 12.8 µM. The method, boiled down:
as §1

In a further test the test system is HB3. The test is described as above. The following applies: P. falciparum in erythrocytes, SYBR Green DNA, 72 h; series mostly up to 12.8 µM. An outline of the steps:
as §1

A further test has as its system SC27B. The test is described as above. The following applies: P. falciparum in erythrocytes, SYBR Green DNA, 72 h; series mostly up to 12.8 µM. The method, boiled down: as §1
[13] abbreviates: measured here: cell count channel max response.
[14] abbreviates: measured here: lipid channel max response.

Inconclusive results are not listed. Activity calls are given as the source filed them. Unless noted, the call rests on the fitted dose curve; in most records, active means well fitted curve in either direction with a large enough effect (not every such curve was filed as active); inconclusive means small, poorly fitted or top-dose-only effect, or another doubt; inactive means flat fitted curve, though single readings scatter.

Chain of 3',5'-cyclic-AMP phosphodiesterase 4B (Homo sapiens) (Q07343 whole entry, looked up): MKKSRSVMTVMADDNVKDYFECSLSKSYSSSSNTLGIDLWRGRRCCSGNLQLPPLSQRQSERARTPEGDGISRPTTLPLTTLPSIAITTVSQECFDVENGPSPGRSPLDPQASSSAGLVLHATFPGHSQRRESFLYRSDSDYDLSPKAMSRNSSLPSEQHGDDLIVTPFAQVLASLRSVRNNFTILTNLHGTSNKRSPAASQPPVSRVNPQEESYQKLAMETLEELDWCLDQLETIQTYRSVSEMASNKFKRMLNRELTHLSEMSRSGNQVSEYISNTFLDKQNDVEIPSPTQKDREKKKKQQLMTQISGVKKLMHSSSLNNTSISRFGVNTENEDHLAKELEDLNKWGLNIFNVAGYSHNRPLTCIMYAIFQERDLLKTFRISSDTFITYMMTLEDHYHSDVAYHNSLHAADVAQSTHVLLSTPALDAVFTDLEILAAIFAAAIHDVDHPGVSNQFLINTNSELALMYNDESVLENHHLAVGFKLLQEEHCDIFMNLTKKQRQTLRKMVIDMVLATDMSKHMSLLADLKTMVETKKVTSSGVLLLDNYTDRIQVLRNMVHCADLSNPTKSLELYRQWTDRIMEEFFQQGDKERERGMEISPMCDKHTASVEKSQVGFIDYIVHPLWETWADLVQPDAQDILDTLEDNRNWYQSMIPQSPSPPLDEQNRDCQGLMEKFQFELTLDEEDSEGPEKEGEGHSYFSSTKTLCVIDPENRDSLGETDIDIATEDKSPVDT
Chain of ATP-dependent 6-phosphofructokinase (Trypanosoma brucei brucei) (O15648 whole entry, looked up): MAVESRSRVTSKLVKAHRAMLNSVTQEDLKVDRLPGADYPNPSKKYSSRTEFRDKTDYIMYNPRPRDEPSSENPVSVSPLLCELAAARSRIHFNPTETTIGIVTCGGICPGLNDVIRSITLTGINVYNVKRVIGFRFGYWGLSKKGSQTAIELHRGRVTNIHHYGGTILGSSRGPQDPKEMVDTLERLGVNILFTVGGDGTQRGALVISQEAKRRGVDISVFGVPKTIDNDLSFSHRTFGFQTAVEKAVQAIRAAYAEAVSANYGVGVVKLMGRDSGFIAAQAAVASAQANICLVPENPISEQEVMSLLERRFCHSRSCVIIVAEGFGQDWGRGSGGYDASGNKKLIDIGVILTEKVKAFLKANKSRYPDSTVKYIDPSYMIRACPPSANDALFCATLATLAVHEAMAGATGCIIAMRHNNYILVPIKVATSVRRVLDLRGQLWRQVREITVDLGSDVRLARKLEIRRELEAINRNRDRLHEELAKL

As to `COc1cc(C2Oc3cc(C4Oc5cc(O)cc(O)c5C(=O)C4O)ccc3OC2CO)ccc1O` (stereo unspecified), the call in test [1] and in [3] was inactive. The results for the activity change, negative = inhibition in test [2] and in [5] (at 57.5 µM (top of the series)) were 22.6% (inactive) and 18.7% (inactive), respectively. Besides, the Potency in [4] is > 20.6 µM (inactive). The max response in [5] (setting [13]) worked out at 5.37%; in test [5] (setting [14]), 24.8%.

For the compound `Cc1cn([C@@H]2C[C@H](N=[N+]=N)[C@H](CO)O2)c(=O)[nH]c1=O`, the call in test [1], in [3] and in [8] was inactive. Moreover, the activity change, negative = inhibition in test [2] is -2.1% (inactive); in [5] (at 25.7 µM (top of the series)), -0.533% (inactive). Also, the Potency in [4] and in test [6] was > 20.6 µM (inactive) each time. Also, the Potency entry in [7] and in [9] was “inactive” in each case. Further, the max response in [5] (setting [13]) was -19.5%; in [5] (setting [14]) it was -18.3%.

As for `C[N+]1(C)CCC[C@H]1C(=O)[O-]`, the outcome in test [1] and in [3] was inactive. Moreover, the activity change, negative = inhibition in test [2] is -2.21% (inactive); in test [5] (at 25.7 µM (top of the series)), -1.16% (inactive). In addition, the Potency in [6] is > 20.6 µM (inactive). In test [7], the Potency entry was “inactive”. For the same compound, the max response worked out at 6.12% in test [5] (setting [13]) and 4.64% in test [5] (setting [14]).

Consider `CC(=O)OCC(=O)[C@@]12OC(C)(C)O[C@@H]1C[C@H]1[C@H]3C[C@H](F)C4=CC(=O)C=C[C@@]4(C)[C@]3(F)[C@H](O)C[C@@]12C`, for which the outcome in test [1], in [3], in test [8] and in test [10] was inactive. Besides, the activity change, negative = inhibition in [2] was -1.01% (inactive); in test [5] (at 25.7 µM (top of the series)) it was -1.78% (inactive). Further, the Potency in test [6] was 0.0128 µM (active). The Potency entry (in test [7]; in test [9]; in test [11]; in the test on C2A; in the test with CP217; with CP238) was “inactive” throughout. Also, the Potency result in the test with CP250, in the test on CP252, in the test on FAB9, in the test on HB3 and in the test with SC27B was “inactive” throughout. The max response is -13.1% in test [5] (setting [13]) and -17.4% in test [5] (setting [14]). Also, the results for the activity, negative = inhibition in [12] (parasite line A) and in test [12] (parasite line B) were -6.81% (inactive) and -12% (inactive), respectively.

`NC[C@@H]1O[C@@H](O[C@H]2[C@H](O)[C@H](O[C@@H]3O[C@H](CO)[C@@H](O)[C@H](N)[C@@H]3O)[C@@H](N)C[C@H]2N)[C@H](N)C[C@@H]1O`: the outcome in test [1], in [3] and in test [8] was inactive. Moreover, the activity change, negative = inhibition is -7.92% (inactive) in [2] and -2.29% (inactive) in [5] (at 25.7 µM (top of the series)). Further, the Potency result (in [7]; in test [11]; in the test on C2A; with CP217; with CP238; with CP250) was “inactive” throughout. Also, the Potency result in the test on CP252, with FAB9, in the test with HB3 and with SC27B was “inactive” in each case. For the same compound, the max response in test [5] (setting [13]) was -4.83%; in test [5] (setting [14]) it was -6.77%. Also, the figures for the activity, negative = inhibition in [12] (parasite line A) and in [12] (parasite line B) were 9.72% (inactive) and 18.7% (inactive), respectively.

As to `Fc1ccc(Nc2nc(-c3cccnc3)nc3ccccc23)cc1`, the compound was called inactive in [1] and in test [3]. The activity change, negative = inhibition in [2] was -9.74% [at 7.69 µM] (inactive); in test [5] (at 57.5 µM (top of the series)) it was 7.7% (inactive). Further, the values for the Potency in [6] and in test [9] were > 46 µM (inactive) and 39.8 µM (active), respectively. Besides, the Potency result in [7] was “inactive”. Also, the results for the max response in test [5] (setting [13]) and in test [5] (setting [14]) were -6.31% and 0.257%, respectively.

Take `CC1(C)S[C@@H]2[C@H](NC(=O)COc3ccccc3)C(=O)N2[C@H]1C(=O)O` (tested in a mixture with another compound): the compound was called inactive in test [1], in test [3] and in [8]. For the same compound, the activity change, negative = inhibition in test [2] was -7.06% (inactive); in test [5] (at 25.7 µM (top of the series)), 1.44% (inactive). Also, the Potency in [6] is > 20.6 µM (inactive). Moreover, the Potency result in test [7] and in test [9] was “inactive” in each case. Moreover, the max response was -7.85% in test [5] (setting [13]) and -7.74% in [5] (setting [14]).
